Results on 40 compounds are retold here after PubChem BioAssay (EPA / NIEHS).

Each structure is given as a SMILES string. Calls of active or inactive are those of the source. Rule for the calls: active = hit-call score of the fitted dose curve at least 0.9, where 1 is the maximum; inactive = score below 0.9.

Read-out in the test: Interferon-gamma inducible Protein 10 (IP10), CXCL10 (gene 3627)
Nature of the test: BSK_BE3C_IP10: BioMAP Diversity Plus: BE3C Assay for Interferon-gamma inducible Protein 10 (IP10) Biomarker Activity (AID 2283034). The following applies: primary human bronchial epithelial cells; actives raise or lower the signal. The method, then:
BSK_BE3C is a cell-based, multiplexed-readout assay that uses bronchial epithelial cell, a human lung primary cell, with measurements taken at 24 hours after chemical dosing in a 96-well plate.BSK_BE3C_IP10 is an assay component measured in the BSK_BE3C assay. It measures IP-10 antibody related to regulation of gene expression using ELISA technology.Data from the assay component BSK_BE3C_IP10 was analyzed into 1 assay endpoint. This assay endpoint, BSK_BE3C_IP10, was analyzed with bidirectional fitting relative to DMSO as the negative control and baseline of activity. Using a type of binding reporter, gain or loss-of-signal activity can be used to understand changes in the signaling as they relate to the gene CXCL10. Furthermore, this assay endpoint can be referred to as a primary readout, because this assay has produced multiple assay endpoints where this one serves a signaling function. To generalize the intended target to other relatable targets, this assay endpoint is annotated to the cytokine intended target family, where the subfamily is chemotactic factor.
The levels of cell surface (or secreted, indicated by the prefix "s") biomarker endpoints were measured by ELISA. Overt cytotoxicity to cells in confluent adherent cultures (all systems other than the BT system) was assessed by measuring total protein levels using sulforhodamine B (SRB) staining in parallel cultures at the time of biomarker measurements, indicated as SRB endpoints. For proliferation assays for adherent cell types, individual cell types are cultured at sub-confluence and relative cell numbers quantified by SRB staining at time points optimized for each system (48 h: 3C and CASM3C systems; 72 h: BT and HDF3CGF systems; 96 h: SAg system). SRB was performed by staining cells with 0.1% SRB after fixation with 10% TCA and reading wells at 560 nm.Viability and proliferation of PBMC (T cells) was quantified by Alamar Blue reduction for the SAg and BT systems. For PBMC viability (referred to as PBMC Cytotoxicity within the assay endpoint names), cells were plated (75,000/well in a 96-well plate) and then chemical samples added for 1 h before addition of activators, SEB and TSST-1 (20 ng/mL final concentration each). Cells were incubated for 90 h. Then, Alamar Blue (20 uL/well) (Invitrogen, Cat DAL1100) was added for 6 h, and the plates were read with a fluorescence microplate reader at 546/580 nm (excitation/emission). For PBMC proliferation, cells were plated and activated as above but incubated for only 16 h prior to addition of Alamar Blue. Plates were read after 6 h.
As for `CCCCC(CC)COC(=O)CC(C(=O)OCC(CC)CCCC)S(=O)(=O)O` (stereo not given), the AC50 (as a rule, the concentration at which the activity in the assay is half-maximal) is 7.16 µM (active).
In the case of `Cc1cc(=O)[nH]c(=S)[nH]1`, the result was inactive.
The same measure, in the same setting: as for `COc1ccc(C)cc1N`, the entry is “inactive”.
For `O=C(O)CCCCC(=O)O`, the result was inactive.
Same read-out and setting: with `NCC1(Cc2noc(=O)[nH]2)CCCCC1` the entry was “inactive”.
For the compound `CCCCCCCCCCCCCO`, the AC50 is 29.7 µM (active).
With `CC(=O)Oc1ccccc1C(=O)O`, the outcome was inactive.
Take `COc1cc(C=O)ccc1O`: the result was inactive.
Same read-out and setting: as for `c1cc(-c2ccncc2)ccn1`, the entry is “inactive”.
Same read-out and setting: as for `Cc1cccc([N+](=O)[O-])c1C`, the entry is “inactive”; as for `Cc1cc(NC(=O)C(=O)O)cc(C)c1Oc1ccc(O)c2c1CCC2`, “inactive”; as for `CC1=C(/C=C/C(C)=C/C=C/C(C)=C/CO)C(C)(C)CCC1`, “inactive”.
Take `COc1cc(S(=O)(=O)O)c(C)cc1N=Nc1c(O)ccc2cc(S(=O)(=O)O)ccc12`: the outcome was inactive.
On the same count and under the same terms, with `C[Si]1(C)O[Si](C)(C)O[Si](C)(C)O[Si](C)(C)O1` the entry was “inactive”.
The same measure, in the same setting: with `CCCCc1ccc2c(n1)[C@@H](c1ccc(OC)cc1C[C@H](C)C(=O)O)[C@H](C(=O)O)[C@H]2c1ccc2c(c1)OCO2` the entry was “inactive”.
The same measure, in the same setting: as for `FC(F)(F)C(F)(F)C(F)(F)C(F)(F)C(F)(F)C(F)(F)CCI`, the entry is “inactive”.
As to `CC1(C)CC(N=C=O)CC(C)(CN=C=O)C1` (stereo not given), the result was inactive.
The same measure, in the same setting: with `CC(C)c1ccc(C(=O)N=C(N)N)cc1S(C)(=O)=O` the entry was “inactive”; with `O=C(OCCCCCOC(=O)c1ccccc1)c1ccccc1`, “inactive”.
On to `CN[C@H]1CC[C@@H](c2ccc(Cl)c(Cl)c2)c2ccc(S(N)(=O)=O)cc21`, for which the AC50 is 37 µM (active).
`COCCOC[C@H](CC1(C(=O)NC2CCC(C(=O)O)CC2)CCCC1)C(=O)Oc1ccc2c(c1)CCC2` (stereo not given in full): the outcome was inactive.
On the same count and under the same terms, with `CCCCOC(=O)CCCCCCCCC(=O)OCCCC` the entry was “inactive”; with `Clc1cc(Cl)c(Cl)cc1Cl`, “inactive”.
On the same count and under the same terms, with `CCCCCCCCCCC` the entry was “inactive”; with `Cc1nc(C)nc(N2C[C@@H](C)N(c3ccnc([C@@H](C)O)n3)[C@@H](C)C2)n1`, “inactive”.
Still for that read-out and setting: with `CCCCCCCCCCCC(=O)OC` the entry was “inactive”; with `CCCc1cc(=O)[nH]c(=S)[nH]1`, “inactive”.
With `O=[N+]([O-])C(CO)(CO)CO`, the outcome was inactive.
Still for that read-out and setting: as for `CNC(=O)[C@H]1O[C@@H](n2cnc3c(NCc4cc(Cl)ccc4OCc4cc(C)no4)ncnc32)[C@H](O)[C@@H]1N`, the entry is “inactive”; as for `CC(=O)OCCOCCOCCOC(C)=O`, “inactive”.
Still for that read-out and setting: as for `O=c1[nH]cc(F)c(=O)[nH]1`, the entry is “inactive”.
Same read-out and setting: as for `CCCCN(CCCC)CCCC`, the entry is “inactive”; as for `Cc1ccccc1Cl`, “inactive”; as for `COc1ccc2c(c1)c(CC(=O)O)c(C)n2C(=O)c1ccc(Cl)cc1`, “inactive”.
For the compound `C[C@]12C=CC(=O)C=C1CC[C@@H]1[C@@H]2C(=O)C[C@@]2(C)[C@H]1CC[C@]2(O)C(=O)CO`, the result was inactive.
`CCCCCCCC=O`: the result was inactive.
The same measure, in the same setting: with `Nc1ccc(S(=O)(=O)c2ccc(N)cc2)cc1` the entry was “inactive”.
Still for that read-out and setting: with `CC(=O)C(C)=CC1C(C)=CCCC1(C)C` (stereo not given) the entry was “inactive”; with `Cc1ccc(C(C)C)c(O)c1`, “inactive”.
Turning to `Cc1ccc(C)c(C)c1`, the outcome was inactive.
